Data as given in PubChem BioAssay (EPA / NIEHS).
Activity calls are given as the source filed them. Rule for the calls: active = hit-call score of the fitted dose curve at least 0.9, where 1 is the maximum; inactive = score below 0.9.

Columns and labels:
Settings in all cases: mRNA level, 48 h; actives raise or lower the signal
[1] = read-out: ABC Transporter (ABCB1), ABCB1 (gene 5243); test: LTEA_HepaRG_ABCB1: Life Technologies and Expression Analysis (LTEA) Assay for ABC Transporter (ABCB1) using HepaRG (AID 2283460)
Outline: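 HepaRG cells exposed in duplicate for 48 h in serum-free induction medium to eight half-log concentrations up to 100 uM in 0.5% DMSO. ABCB1 mRNA quantified by qRT-PCR, normalised to ACTB, GAPDH and POLR2A; fitted bidirectionally versus DMSO.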

[2] = read-out: growth arrest and DNA damage 45 (GADD45B), GADD45B (gene 4616); test: LTEA_HepaRG_GADD45B: Life Technologies and Expression Analysis (LTEA) Assay for growth arrest and DNA damage 45 (GADD45B) using HepaRG (AID 2283461)
Outline: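 Differentiated human HepaRG cells in serum-free induction medium exposed 48 h in duplicate to eight concentrations, top 100 uM, half-log steps, 0.5% DMSO. GADD45B mRNA by TaqMan qRT-PCR, normalized to ACTB, GAPDH, POLR2A; bidirectional fit versus DMSO.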

[3] = read-out: ABC Transporter (ABCC3), ABCC3 (gene 8714); test: LTEA_HepaRG_ABCC3: Life Technologies and Expression Analysis (LTEA) Assay for ABC Transporter (ABCC3) using HepaRG (AID 2283462)
Outline: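 Differentiated human HepaRG cells exposed 48 h in serum-free induction medium, 0.5% DMSO vehicle, 8-point half-log series to 100 uM in duplicate. ABCC3 mRNA by qRT-PCR, normalised to ACTB, GAPDH, POLR2A; bidirectional fit vs DMSO.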

[4] = read-out: ABC Transporter (ABCB11), ABCB11 (gene 8647); test: LTEA_HepaRG_ABCB11: Life Technologies and Expression Analysis (LTEA) Assay for ABC Transporter (ABCB11) using HepaRG (AID 2283463)
Outline: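 Differentiated human HepaRG cells in serum-free induction medium, dosed in duplicate for 48 h. Eight-point half-log series from 100 uM in 0.5% DMSO; ABCB11 mRNA by qRT-PCR, normalized to ACTB, GAPDH, POLR2A, fitted bidirectionally versus DMSO.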

[5] = read-out: ABC Transporter (ABCC2), ABCC2 (gene 1244); test: LTEA_HepaRG_ABCC2: Life Technologies and Expression Analysis (LTEA) Assay for ABC Transporter (ABCC2) using HepaRG (AID 2283464)
Outline: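 Differentiated HepaRG cells in serum-free induction medium exposed 48 h to eight half-log concentrations up to 100 uM, 0.5% DMSO, in duplicate. ABCC2 mRNA measured by qRT-PCR (TaqMan, Fluidigm), normalized to ACTB, GAPDH and POLR2A. Fitted in both directions against DMSO.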

[6] = read-out: Broad substrate specificity ATP-binding cassette transporter ABCG2 (Homo sapiens) (UniProt Q9UNQ0); test: LTEA_HepaRG_ABCG2: Life Technologies and Expression Analysis (LTEA) Assay for ABC Transporter (ABCG2) using HepaRG (AID 2283465)
Outline: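 Differentiated HepaRG cells were exposed for 48 h in serum-free induction medium to 8 half-log concentrations, top 100 uM, in 0.5% DMSO. ABCG2 mRNA was measured by qRT-PCR, normalized to ACTB, GAPDH and POLR2A, with bidirectional fitting versus DMSO.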

[7] = read-out: ATP-citrate lyase (ACLY), ACLY (gene 47); test: LTEA_HepaRG_ACLY: Life Technologies and Expression Analysis (LTEA) Assay for ATP-citrate lyase (ACLY) using HepaRG (AID 2283466)
Outline: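 Differentiated HepaRG cells exposed 48 h in serum-free induction medium to eight half-log concentrations up to 100 uM in 0.5% DMSO, duplicates. Transcript measured by Fluidigm TaqMan qRT-PCR, normalized to ACTB, GAPDH, POLR2A; bidirectional fit versus DMSO.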

[8] = read-out: Peroxisomal acyl-coenzyme A oxidase 1 (ACOX1) gene, ACOX1 (gene 51); test: LTEA_HepaRG_ACOX1: Life Technologies and Expression Analysis (LTEA) Assay for Peroxisomal acyl-coenzyme A oxidase 1 (ACOX1) gene using HepaRG (AID 2283467)
Outline: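 HepaRG cells, plated 48 h then switched to serum-free induction medium, were exposed in duplicate for 48 h to 8-point half-log concentrations up to 100 uM in 0.5% DMSO. ACOX1 mRNA was measured by qRT-PCR, normalized to ACTB/GAPDH/POLR2A, and fitted bidirectionally versus DMSO.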

[9] = read-out: Alkaline Phosphatase, Placental (ALPP) gene, ALPP (gene 250); test: LTEA_HepaRG_ALPP: Life Technologies and Expression Analysis (LTEA) Assay for Alkaline Phosphatase, Placental (ALPP) gene using HepaRG (AID 2283468)
Outline: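 HepaRG cells plated 48 h, then exposed in duplicate for 48 h in serum-free induction medium to 8-point half-log series from 100 uM in 0.5% DMSO. ALPP mRNA by TaqMan qRT-PCR, normalized to ACTB/GAPDH/POLR2A; bidirectional fit versus DMSO.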

[10] = read-out: Bcl-2 (BAD) gene, BAD (gene 572); test: LTEA_HepaRG_BAD: Life Technologies and Expression Analysis (LTEA) Assay for Bcl-2 (BAD) gene using HepaRG (AID 2283469)
Outline: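 Differentiated HepaRG cells were exposed in duplicate in 0.5% DMSO for 48 h to eight-point half-log concentrations up to 100 uM. BAD mRNA was measured by Fluidigm TaqMan qRT-PCR, normalized to ACTB, GAPDH and POLR2A, and fitted bidirectionally against DMSO.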

[11] = read-out: Bcl-2 (BAX) gene, BAX (gene 581); test: LTEA_HepaRG_BAX: Life Technologies and Expression Analysis (LTEA) Assay for Bcl-2 (BAX) gene using HepaRG (AID 2283470)
Outline: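 HepaRG (human liver), 48 h exposure, duplicate wells. 8-pt curve, half-log from 100 uM, 0.5% DMSO. BAX transcript by TaqMan qRT-PCR; ACTB/GAPDH/POLR2A normalization; gain or loss vs DMSO baseline.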

[12] = read-out: adenosine kinase (ADK) gene, ADK (gene 132); test: LTEA_HepaRG_ADK: Life Technologies and Expression Analysis (LTEA) Assay for adenosine kinase (ADK) gene using HepaRG (AID 2283471)
Outline: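 Differentiated HepaRG cells dosed 48 h in serum-free induction medium, 0.5% DMSO vehicle, eight half-log concentrations from 100 uM, in duplicate. ADK mRNA by TaqMan qRT-PCR normalised to ACTB, GAPDH, POLR2A; bidirectional fit versus DMSO.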

[13] = read-out: Alpha-fetoprotein (AFP) gene, AFP (gene 174); test: LTEA_HepaRG_AFP: Life Technologies and Expression Analysis (LTEA) Assay for Alpha-fetoprotein (AFP) gene using HepaRG (AID 2283472)
Outline: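 HepaRG, single lot; 48 h post-plating -> serum-free induction medium; cpd 8-pt, 100 uM top, half-log, 0.5% DMSO, duplicate, 48 h. RNA -> qRT-PCR AFP, norm ACTB/GAPDH/POLR2A. Bidirectional fit vs DMSO.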

BCL2L11 (gene 10018) = test: LTEA_HepaRG_BCL2L11: Life Technologies and Expression Analysis (LTEA) Assay for Bcl-2 (BCL2L11) gene using HepaRG (AID 2283473)
Outline: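 Differentiated human HepaRG cells were exposed 48 h in serum-free induction medium to eight half-log concentrations up to 100 uM in 0.5% DMSO, in duplicate. BCL2L11 mRNA was quantified by TaqMan qRT-PCR, normalized to ACTB, GAPDH and POLR2A; induction or repression fitted versus DMSO.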

[14] = read-out: Apolipoprotein A-V (APOA5) gene, APOA5 (gene 116519); test: LTEA_HepaRG_APOA5: Life Technologies and Expression Analysis (LTEA) Assay for Apolipoprotein A-V (APOA5) gene using HepaRG (AID 2283474)
Outline: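 Differentiated HepaRG cells in serum-free induction medium, exposed 48 h in duplicate to eight half-log concentrations topping at 100 uM (0.5% DMSO). APOA5 mRNA by Fluidigm TaqMan qRT-PCR, normalized to ACTB, GAPDH and POLR2A; bidirectional fit versus DMSO.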

[15] = read-out: Apoptosis regulator Bcl-2 (Homo sapiens) (UniProt P10415); test: LTEA_HepaRG_BCL2: Life Technologies and Expression Analysis (LTEA) Assay for Bcl-2 gene using HepaRG (AID 2283475)
Outline: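 HepaRG, plated 48 h then switched to serum-free induction medium; dosed 48 h, 8 conc. (max 100 uM, half-log steps), duplicate, 0.5% DMSO. Lysis in RLT, RNA isolated, TaqMan qRT-PCR for BCL2; ACTB/GAPDH/POLR2A normalisation; bidirectional fit vs DMSO.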

[16] = read-out: Bcl-2 (BID) gene, BID (gene 637); test: LTEA_HepaRG_BID: Life Technologies and Expression Analysis (LTEA) Assay for Bcl-2 (BID) gene using HepaRG (AID 2283476)
Outline: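 Transcript levels of BID, measured by qRT-PCR and normalized to three housekeeping genes, were fitted bidirectionally against DMSO controls. Cells were HepaRG, dosed 48 h at up to 100 uM.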

Caspase-3 (Homo sapiens) = Caspase-3 (Homo sapiens) (UniProt P42574); test: LTEA_HepaRG_CASP3: Life Technologies and Expression Analysis (LTEA) Assay for cysteine-aspartic acid protease (CASP3) using HepaRG (AID 2283477)
Outline: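 Differentiated HepaRG cells, plated 48 h, were treated in duplicate in serum-free induction medium for 48 h with eight half-log concentrations up to 100 uM in 0.5% DMSO. CASP3 mRNA measured by qRT-PCR, normalized to ACTB, GAPDH, POLR2A.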

[17] = read-out: Cytochrome P450 (CYP24A1), CYP24A1 (gene 1591); test: LTEA_HepaRG_CYP24A1: Life Technologies and Expression Analysis (LTEA) Assay for Cytochrome P450 (CYP24A1) using HepaRG (AID 2283478)
Outline: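 HepaRG cells plated 48 h, then exposed in duplicate in serum-free induction medium for 48 h to 8-point half-log series from 100 uM in 0.5% DMSO. CYP24A1 mRNA by Fluidigm qRT-PCR, normalized to ACTB, GAPDH, POLR2A; bidirectional fit versus DMSO.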

[18] = read-out: Cytochrome P450 (CYP1A2), CYP1A2 (gene 1544); test: LTEA_HepaRG_CYP1A2: Life Technologies and Expression Analysis (LTEA) Assay for Cytochrome P450 (CYP1A2) using HepaRG (AID 2283479)
Outline: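 Differentiated human HepaRG cells in serum-free induction medium exposed 48 hours in duplicate to 8 half-log concentrations from 100 uM, 0.5% DMSO. CYP1A2 mRNA quantified by qRT-PCR, normalized to ACTB, GAPDH and POLR2A; bidirectional fitting versus DMSO.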

Measured: AC50

Chain of Apoptosis regulator Bcl-2 (Homo sapiens) (P10415 whole entry, looked up): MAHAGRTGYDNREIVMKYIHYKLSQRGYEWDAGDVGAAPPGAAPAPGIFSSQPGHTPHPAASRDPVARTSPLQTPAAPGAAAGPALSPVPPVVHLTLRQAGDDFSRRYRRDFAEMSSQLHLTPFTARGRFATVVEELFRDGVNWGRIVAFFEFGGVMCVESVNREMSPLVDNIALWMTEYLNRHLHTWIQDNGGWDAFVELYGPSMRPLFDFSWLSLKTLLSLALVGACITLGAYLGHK
Chain of Caspase-3 (Homo sapiens) (P42574 whole entry, looked up): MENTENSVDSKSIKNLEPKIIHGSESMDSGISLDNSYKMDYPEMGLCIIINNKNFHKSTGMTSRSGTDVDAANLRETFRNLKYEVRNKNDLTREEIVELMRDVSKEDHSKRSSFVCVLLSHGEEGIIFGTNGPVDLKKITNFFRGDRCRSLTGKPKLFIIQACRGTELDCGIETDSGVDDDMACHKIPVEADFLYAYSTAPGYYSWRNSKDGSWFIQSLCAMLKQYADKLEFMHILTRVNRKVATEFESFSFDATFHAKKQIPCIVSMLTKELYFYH
Chain of Broad substrate specificity ATP-binding cassette transporter ABCG2 (Homo sapiens) (Q9UNQ0 whole entry, looked up): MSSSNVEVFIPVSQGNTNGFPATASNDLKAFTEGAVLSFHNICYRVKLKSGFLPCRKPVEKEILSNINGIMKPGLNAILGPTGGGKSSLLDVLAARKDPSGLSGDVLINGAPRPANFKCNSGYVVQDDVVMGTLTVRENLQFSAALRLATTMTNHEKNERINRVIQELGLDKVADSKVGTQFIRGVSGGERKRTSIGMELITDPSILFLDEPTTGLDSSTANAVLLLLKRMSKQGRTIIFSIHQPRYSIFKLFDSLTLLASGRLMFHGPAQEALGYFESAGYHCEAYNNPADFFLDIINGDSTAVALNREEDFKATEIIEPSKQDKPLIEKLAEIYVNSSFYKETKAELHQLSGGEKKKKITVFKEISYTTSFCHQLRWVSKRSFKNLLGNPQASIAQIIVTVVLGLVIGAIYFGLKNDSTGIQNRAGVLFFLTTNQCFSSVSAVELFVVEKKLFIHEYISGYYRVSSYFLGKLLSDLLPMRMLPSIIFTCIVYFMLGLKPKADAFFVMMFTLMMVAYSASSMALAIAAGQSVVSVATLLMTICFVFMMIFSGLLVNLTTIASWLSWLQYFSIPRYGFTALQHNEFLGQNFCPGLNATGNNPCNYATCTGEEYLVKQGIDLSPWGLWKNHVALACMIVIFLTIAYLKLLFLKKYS

CCOc1nc(F)cc2nc(S(=O)(=O)Nc3c(Cl)cccc3Cl)nn12
active: [4] 41.7 µM | [5] 7.91 µM | [12] 41.3 µM | [13] 25.3 µM
inactive: all other assays above

COCC(=O)N(c1c(C)cccc1C)C(C)C(=O)OC (stereo not given)
inactive: all assays above

COP(=S)(OC)Oc1ccc([N+](=O)[O-])c(C)c1
active: [17] 0.00316 µM | [18] 50 µM
inactive: all other assays above

CNC(=O)N(C)c1nnc(C(C)(C)C)s1
active: [18] 50 µM
inactive: all other assays above

CCNC(=O)NC(=O)C(C#N)=NOC
active: [3] 0.791 µM | [13] 75.6 µM | [16] 0.234 µM
inactive: all other assays above

CCCCOCN(C(=O)CCl)c1c(CC)cccc1CC
active: [1] 83.7 µM
inactive: all other assays above

CC(C)=CC1C(C(=O)OCc2coc(Cc3ccccc3)c2)C1(C)C (stereo not given)
active: [1] 29.3 µM | [4] 50 µM | [5] 50 µM
inactive: all other assays above
